Source: PubChem (National Center for Advancing Translational Sciences (NCATS))
DT40 TDP1 no CPT – qHTS for Inhibitors of human tyrosyl-DNA phosphodiesterase 1 (TDP1): qHTS in cells in absence of CPT; Potency, µM (series often up to 46.2 µM), most hits filed as inhibitors; 420,000 tested, 15% active; DT40 Tdp1-/- hTDP1 cells, no CPT, ATP luminescence, 48 h; AID 686978, 2013; note: nearly all actives have a fitted effect of over 55% in size
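Cells were dispensed at 400 per well, compounds added by pin tool, plates incubated ≥48 hr at 37 °C, then CellTiter-Glo added for 30 min at room temperature before luminescence reading. Line: DT40 Tdp1-/- complemented with hTDP1; camptothecin omitted.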
HT1080 IDH1KD tx – toxicity to HT-1080 IDH1 knockdown cells (counter line); 360,000 tested, 2% active; Potency, µM (highest dose often 46.1 µM), usual class: cytotoxic; HT-1080 IDH1 knockdown viability, ATP luminescence, 48 h
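IDH1KD HT-1080 cells, 750/well, RPMI + 5% FBS; compound pinned after 2 h settling; 48 h, 37 °C; CellTiter-Glo luminescence; % activity normalised to DMSO and no-cell wells; curves fitted, classed by r2 and efficacy.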
HT1080NT lethal – kills 2HG-producing HT-1080-NT fibrosarcoma cells; HT-1080-NT fibrosarcoma viability, CellTiter-Glo ATP luminescence, 48 h; Potency, µM (titrated, usually from 46.1 µM), usual class: cytotoxic; 360,000 tested, 1.6% active; AID 686970;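 note: NT is the 2HG producing partner of a matched IDH1 knockdown line; nearly all actives have a fitted effect of over 55% in size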
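HT-1080-NT fibrosarcoma cells (2HG-overproducing), 750 cells/well in RPMI with 5% FBS, dosed after 2 h and incubated 48 h at 37C. CellTiter-Glo luminescence normalized to DMSO and no-cell wells; concentration-response curves fitted and classed.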
KB-3-1 cytotox – kills parental KB-3-1 adenocarcinoma cells; KB-3-1 viability, CellTiter-Glo ATP luminescence, 72 h; Potency, µM (titrated, usually from 46.1 µM), actives largely listed as cytotoxic; 400,000 tested, 1.4% active; AID 1347075; note: nearly all actives have a fitted effect of over 60% in size
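72 h, 37 °C compound treatment of KB-3-1 parental cells; CellTiter-Glo added, 10 min, luminescence read. Data corrected against DMSO-only plates and normalized before curve fitting.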
KB-V1 MDR tox – KB-V1 MDR subline cytotoxicity | 400,000 tested, 3.4% active | Potency, µM (series often up to 46.1 µM), hits mostly cytotoxic | KB-V1 MDR cells viability, CellTiter-Glo, 72 h | AID 1347076; note: nearly all actives have a fitted effect of over 60% in size
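qHTS viability screen in drug-selected KB-V1 MDR cells: 72 h compound treatment at 37 degrees C, ATP luminescence end point.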
DT40 TDP1 CPT – DT40-hTDP1 cell growth loss with CPT | chicken DT40 Tdp1-/-;hTDP1 cells + 20 nM CPT, ATP luminescence, 48 h | Potency, µM (doses to about 46.2 µM), most hits filed as inhibitors | 420,000 tested, 12% active | AID 686979; note: nearly all actives have a fitted effect of over 55% in size
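Chicken DT40 Tdp1-/- cells complemented with human TDP1, 400 cells/well, exposed to compounds plus 20 nM camptothecin for at least 48 h at 37 C; viability read as ATP content by CellTiter-Glo luminescence.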
Of the large screens only hits and unclear results are named; the others gave an inactive call. This is a sample that favours compounds with a hit; in the whole collection about 19% have one here. Calls come from the whole dose curve; as a rule, active = well fitted curve in the direction sought with a large enough effect; inconclusive = small, poorly fitted or top-dose-only effect, or another doubt; inactive = no such curve, though single readings can be large; an effect the other way counts as inactive or inconclusive.

CCC(C)(O)c1[nH]c2ccc(C(F)(F)F)cc2c1C (stereo not given)	DT40 TDP1 no CPT inconclusive, DT40 TDP1 CPT inconclusive
CCCN1C(=O)CN(C2CCCCCC2)C(=O)C1c1ccc(C)cc1 (stereo not given)	DT40 TDP1 no CPT inconclusive, DT40 TDP1 CPT inconclusive
COc1ccc(NC(=O)N(Cc2nnc3n2CCCCC3)c2ccc(OC)c(Cl)c2)cc1	KB-3-1 cytotox inconclusive (no result: HT1080 IDH1KD tx, HT1080NT lethal)
CCOC(=O)c1ccc(NS(=O)(=O)c2cc(Br)cc3c2N(C(C)=O)C(C)C3)cc1 (stereo not given)	DT40 TDP1 no CPT 8.2µM, KB-3-1 cytotox inconclusive, DT40 TDP1 CPT 9.2µM (no result: HT1080 IDH1KD tx, HT1080NT lethal)
Cc1ccc(S(=O)(=O)N2CCN(C(=O)c3ccc4ccccc4n3)CC2)c(C)c1	DT40 TDP1 no CPT inconclusive (no result: KB-3-1 cytotox, KB-V1 MDR tox)
COc1ccc(N(CC(=O)Nc2cccc(C)c2)S(=O)(=O)c2c(C)noc2C)cc1	DT40 TDP1 no CPT 2.91µM, DT40 TDP1 CPT inconclusive
COC(=O)c1c(-c2cccs2)csc1NC(=O)c1ccc(Br)cc1	DT40 TDP1 no CPT inconclusive, DT40 TDP1 CPT inconclusive (no result: HT1080 IDH1KD tx, HT1080NT lethal)
CCN(c1ccccc1)S(=O)(=O)c1cccc(C(=O)N(C)CCOc2ccccc2)c1	DT40 TDP1 no CPT 21µM, KB-V1 MDR tox inconclusive, DT40 TDP1 CPT 15µM
COc1cccc(NC(=O)N(C)C[C@H]2Oc3ncc(Br)cc3C(=O)N([C@H](C)CO)C[C@H]2C)c1	DT40 TDP1 no CPT inconclusive
CCCc1nc(SCC(=O)Nc2ccc(N3CCOCC3)cc2)c2ccccc2n1	DT40 TDP1 no CPT 5.17µM, DT40 TDP1 CPT inconclusive
COc1ccc(-c2csc(NC(=O)Cc3ccccc3F)n2)cc1OC	DT40 TDP1 no CPT 25.9µM, KB-3-1 cytotox inconclusive, KB-V1 MDR tox inconclusive, DT40 TDP1 CPT inconclusive
COc1ccc(C2Nc3ccccc3C(=O)N2Cc2ccco2)cc1COc1ccccc1F (stereo not given)	DT40 TDP1 no CPT inconclusive, KB-3-1 cytotox inconclusive, KB-V1 MDR tox inconclusive, DT40 TDP1 CPT inconclusive
O=C(NCCc1csc(-c2ccc(F)cc2)n1)c1ccco1	DT40 TDP1 CPT inconclusive (no result: HT1080 IDH1KD tx, HT1080NT lethal)
CC(=O)Nc1cccc(NC(=O)CSc2ncc(-c3ccc(Cl)cc3)n2Cc2ccco2)c1	DT40 TDP1 no CPT 20.6µM, HT1080 IDH1KD tx inconclusive, HT1080NT lethal inconclusive, KB-3-1 cytotox inconclusive, KB-V1 MDR tox inconclusive, DT40 TDP1 CPT 20.6µM
CC(C)C[C@H](NC(=O)[C@@H](O)[C@H](N)Cc1ccccc1)C(=O)O	DT40 TDP1 no CPT 22µM (no result: HT1080 IDH1KD tx, HT1080NT lethal, KB-3-1 cytotox, KB-V1 MDR tox)
CCCC(C)C(=O)Nc1ccc(S(=O)(=O)N2CCCC2)cc1 (stereo not given)	KB-V1 MDR tox inconclusive
COc1cc(OC)cc(C(=O)NCc2ccc3c(c2)OCO3)c1	none
COCCn1c(=N)c(C(=O)NC2CCCC2)cc2c(=O)n3cc(C)ccc3nc21	none (no result: HT1080 IDH1KD tx, HT1080NT lethal)
CC(=O)/C(C#N)=C1\NC(=O)C(Cc2ccc(F)cc2)S1 (stereo not given)	DT40 TDP1 no CPT 1.3µM, KB-3-1 cytotox inconclusive, DT40 TDP1 CPT inconclusive
CC1(C)OC(C)(C)/C(=C/Nc2ccc(O)cc2)C1=O	DT40 TDP1 no CPT 23.1µM, DT40 TDP1 CPT inconclusive
O=C(COc1ccc(C(=O)c2ccc(F)cc2)cc1)Nc1cccc(S(=O)(=O)N2CCOCC2)c1	DT40 TDP1 no CPT 12µM, KB-V1 MDR tox 12µM, DT40 TDP1 CPT 23µM
CCC(C)[C@@H](CN(N=O)[C@@H](Cc1ccccc1)CN(C)N=O)N(CCc1ccccc1)N=O (stereo not given in full)	DT40 TDP1 no CPT 21µM, KB-V1 MDR tox inconclusive, DT40 TDP1 CPT 16µM
CCOC(=O)C1(Cc2ccccc2C)CCCN(C(=O)CCn2nccc2C)C1 (stereo not given)	DT40 TDP1 no CPT 13µM, DT40 TDP1 CPT inconclusive
O=C(Nc1ccc(S(=O)(=O)N2CCCC2)cc1)c1cc(=O)c2ccccc2o1	DT40 TDP1 CPT inconclusive
Cc1ccc(CN(C(=O)c2ccco2)C(C(=O)NC2CCCC2)c2cccnc2)cc1 (stereo not given)	none
COc1cc(/C=C2\SC(=O)N(Cc3ccc(Cl)cc3)C2=O)cc([N+](=O)[O-])c1O	DT40 TDP1 no CPT 23.1µM, KB-V1 MDR tox inconclusive, DT40 TDP1 CPT inconclusive
Cc1ccc(NC(=O)COC(=O)C2CC3C=CC2C3)cc1S(=O)(=O)N1CCCCC1 (stereo not given)	DT40 TDP1 no CPT inconclusive, DT40 TDP1 CPT inconclusive
O=C(Nc1nnc(-c2ccco2)o1)c1ccc([N+](=O)[O-])s1	DT40 TDP1 no CPT 9.2µM, HT1080 IDH1KD tx inconclusive, HT1080NT lethal inconclusive, KB-3-1 cytotox inconclusive, KB-V1 MDR tox inconclusive, DT40 TDP1 CPT 8.2µM
Cc1ccc(CN=C(N)Nc2nc(C)cc(C)n2)cc1	DT40 TDP1 no CPT 3.3µM, HT1080 IDH1KD tx 7.3µM, HT1080NT lethal 7.3µM, KB-3-1 cytotox 2.6µM, DT40 TDP1 CPT 6.5µM
CC(C)CCNC(=O)COC(=O)/C=C/c1ccc2ccccc2n1	DT40 TDP1 no CPT inconclusive, HT1080NT lethal inconclusive, DT40 TDP1 CPT inconclusive
C=C1CCN(c2ccc(C(=O)NCCC)cc2[N+](=O)[O-])CC1	DT40 TDP1 no CPT 16.4µM, DT40 TDP1 CPT 16.4µM
CSc1nc2c(sc3ccccc32)c(=O)n1Cc1ccc(C)cc1	DT40 TDP1 no CPT 16.4µM, KB-V1 MDR tox inconclusive, DT40 TDP1 CPT 20.6µM (no result: HT1080 IDH1KD tx, HT1080NT lethal)
Cc1ccc(OCCNC(=O)c2cccc(Oc3ccc(C(F)(F)F)cc3[N+](=O)[O-])c2)cc1	DT40 TDP1 no CPT 16µM, KB-3-1 cytotox inconclusive, KB-V1 MDR tox inconclusive, DT40 TDP1 CPT inconclusive
CN1C/C(=C/c2ccccc2[N+](=O)[O-])C(=O)/C(=C\c2ccccc2[N+](=O)[O-])C1	DT40 TDP1 no CPT 0.92µM, HT1080 IDH1KD tx 3.7µM, HT1080NT lethal 2.9µM, KB-3-1 cytotox inconclusive, DT40 TDP1 CPT 0.52µM
O=C(NCCCN1CCOCC1)c1cc2c([nH]c3ccccc32)c(-c2cccc(Br)c2)n1	DT40 TDP1 no CPT 8.2µM, HT1080 IDH1KD tx inconclusive, HT1080NT lethal inconclusive, KB-3-1 cytotox inconclusive, KB-V1 MDR tox inconclusive, DT40 TDP1 CPT 8.2µM
O=C1CCC(C(=O)Nc2cccc(S(=O)(=O)Nc3ccccc3F)c2)=NN1	DT40 TDP1 no CPT 13µM, HT1080NT lethal inconclusive, DT40 TDP1 CPT 18µM
O=C(NCC1CCCO1)c1cc2c([nH]c3ccccc32)c(-c2cccc(Cl)c2)n1 (stereo not given)	DT40 TDP1 no CPT 2.3µM, KB-3-1 cytotox inconclusive, KB-V1 MDR tox inconclusive, DT40 TDP1 CPT 4.1µM
Cc1ccccc1Nc1cc(=O)oc2ccccc12	DT40 TDP1 no CPT 21µM, DT40 TDP1 CPT 12µM
COCCCn1c(SCCc2ccccc2)nc2cc(OC)c(OC)cc2c1=N	DT40 TDP1 no CPT 13µM, HT1080NT lethal inconclusive, DT40 TDP1 CPT 16µM
Cc1ccc(NNC(=O)c2ccc(Cl)cc2)nn1	none
CCOC(=O)c1cnc(-n2nc(C)cc2C)nc1NCCO	KB-V1 MDR tox inconclusive
Cc1ccc2scc(N3CCc4ccccc4C3)c(=O)c2c1	DT40 TDP1 no CPT inconclusive, DT40 TDP1 CPT inconclusive (no result: HT1080 IDH1KD tx, HT1080NT lethal)
